According to PubChem BioAssay AID1159580 (chemical genetic matrix, 2015):
Among all 5,500 compounds or so, about 2,000 (36%) were called active. Roughly 18% stayed inconclusive and do not appear here. Cut-off read from the data, not from the text of the source: active = normalized growth mostly below about 0.91 (no sharp cut-off); inconclusive = no clear call, values can overlap the other calls; inactive = mostly above about 0.92. The list shows a part of the results.

Assay: chemical genetic growth profiling, strain panel (AID 1159580);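 note: tested at 20 µM; growth read once vehicle control cultures reached saturation at 30 °C; 1 = growth at the plate median or of vehicle wells; lower values mean less growth of the strain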
Details: S. cerevisiae deletion strains, growth OD

Measured: normalized growth

COc1ccc2c(=O)ccoc2c1
inactive: locus YAL013W, strain DEP1, stronger effect = lower value 1.02 | locus YAL021C, strain ccr4, stronger effect = lower value 1.02 | locus YAL026C, strain drs2, stronger effect = lower value 1.02 | locus YAL030W, strain snc1, stronger effect = lower value 1.01 | locus YBL061C, strain skt5, stronger effect = lower value 1.01 | locus YBR009C, strain hhf1, stronger effect = lower value 1.02 | locus YBR021W, strain FUR4, stronger effect = lower value 0.979 | locus YBR023C, strain chs3, stronger effect = lower value 1.02 | locus YBR171W, strain sec66, stronger effect = lower value 1.04 | locus YBR229C, strain ROT2, stronger effect = lower value 1.01 | locus YBR231C, strain swc5, stronger effect = lower value 1.01 | locus YBR279W, strain paf1, stronger effect = lower value 1.02 | locus YCL011C, strain gbp2, stronger effect = lower value 1.02 | locus YCL016C, strain dcc1, stronger effect = lower value 1.02 | locus YCL029C, strain bik1, stronger effect = lower value 1.01 | locus YCL061C, strain MRC1, stronger effect = lower value 1.02 | locus YCL069W, strain vba3, stronger effect = lower value 1.02 | locus YCR088W, strain abp1, stronger effect = lower value 1.03 | locus YDL005C, strain med2, stronger effect = lower value 1.02 | locus YDL035C, strain GPR1, stronger effect = lower value 1 | locus YDL040C, strain nat1, stronger effect = lower value 1.02 | locus YDL074C, strain BRE1, stronger effect = lower value 1.02 | locus YDL101C, strain DUN1, stronger effect = lower value 1.02 | locus YDL134C, strain PPH21, stronger effect = lower value 1.02 | locus YDL185W, strain tfp1, stronger effect = lower value 1.01 | locus YDL192W, strain arf1, stronger effect = lower value 1.01 | locus YDR001C, strain nth1, stronger effect = lower value 1.02 | locus YDR069C, strain doa4, stronger effect = lower value 1.02 | locus YDR101C, strain arx1, stronger effect = lower value 0.995 | locus YDR137W, strain rgp1, stronger effect = lower value 1.03 | locus YDR150W, strain NUM1, stronger effect = lower value 1.03 | locus YDR159W, strain sac3, stronger effect = lower value 1.04 | locus YDR162C, strain NBP2, stronger effect = lower value 1.02 | locus YDR195W, strain ref2 1.08 | locus YDR297W, strain sur2, stronger effect = lower value 1.02 | locus YDR318W, strain mcm21, stronger effect = lower value 0.992 | locus YDR334W, strain swr1, stronger effect = lower value 1.02 | locus YDR335W, strain msn5, stronger effect = lower value 1.02 | locus YDR388W, stronger effect = lower value 1.01 | locus YDR392W, strain spt3, stronger effect = lower value 1.04 | locus YDR502C, strain sam2, stronger effect = lower value 1.01 | locus YEL003W, strain gim4, stronger effect = lower value 1.02 | locus YEL037C, strain rad23, stronger effect = lower value 1.02 | locus YEL061C, strain CIN8 (second series), stronger effect = lower value 1.02 | locus YEL061C, strain CIN8, stronger effect = lower value 1.01 | locus YER015W, strain faa2, stronger effect = lower value 1.03 | locus YER016W, strain bim1, stronger effect = lower value 1.02 | locus YER110C, stronger effect = lower value 1.01 | locus YER111C, strain swi4, stronger effect = lower value 1.01 | locus YER155C, strain BEM2 (second series), stronger effect = lower value 1 | locus YER155C, strain BEM2, stronger effect = lower value 1.02 | locus YER167W, strain BCK2, stronger effect = lower value 1.04 | locus YFR010W, strain ubp6, stronger effect = lower value 1.03 | locus YGL078C, strain dbp3, stronger effect = lower value 1.02 | locus YGL086W, strain mad1, stronger effect = lower value 1.01 | locus YGL167C, strain pmr1, stronger effect = lower value 1.03 | locus YGL173C, strain kem1, stronger effect = lower value 1.02 | locus YGL227W, strain vid30, stronger effect = lower value 1.03 | locus YGL240W, strain doc1, stronger effect = lower value 1.02 | locus YGL248W, strain PDE1, stronger effect = lower value 1.02 | locus YGL253W, strain hxk2, stronger effect = lower value 1.02 | locus YGR078C, strain PAC10, stronger effect = lower value 0.997 | locus YGR135W, strain pre9, stronger effect = lower value 0.978 | locus YGR229C, strain SMI1, stronger effect = lower value 1.04 | locus YGR252W, strain gcn5, stronger effect = lower value 0.825 | locus YHR013C, strain ard1, stronger effect = lower value 1.08 | locus YHR027C, strain rpn1, stronger effect = lower value 1.03 | locus YHR030C, strain SLT2, stronger effect = lower value 1.02 | locus YHR079C, strain IRE1 (second series), stronger effect = lower value 0.998 | locus YHR094C, strain hxt1, stronger effect = lower value 1.01 | locus YHR129C, strain ARP1, stronger effect = lower value 1.01 | locus YHR142W, strain chs7, stronger effect = lower value 1.03 | locus YHR200W, strain rpn10, stronger effect = lower value 0.997 | locus YIL066C, strain RNR3, stronger effect = lower value 1.01 | locus YIL073C, strain SPO22, stronger effect = lower value 1.04 | locus YIL125W, strain kgd1, stronger effect = lower value 1.02 | locus YIR030C, strain dcg1, stronger effect = lower value 1.01 | locus YJL092W, strain hpr5, stronger effect = lower value 1.02 | locus YJL095W, strain BCK1 (second series), stronger effect = lower value 1.02 | locus YJL095W, strain BCK1, stronger effect = lower value 0.991 | locus YJL115W, strain asf1, stronger effect = lower value 1.01 | locus YJL129C, strain trk1, stronger effect = lower value 1.06 | locus YJL134W, strain LCB3, stronger effect = lower value 1.02 | locus YJL154C, strain vps35, stronger effect = lower value 1.03 | locus YJL164C, strain tpk1, stronger effect = lower value 1.03 | locus YJL166W, strain qcr8, stronger effect = lower value 1.02 | locus YJL168C, strain set2, stronger effect = lower value 1.01 | locus YJL187C, strain SWE1 (second series), stronger effect = lower value 1.01 | locus YJL187C, strain SWE1, stronger effect = lower value 1.02
